Hits are enriched below; roughly 4.2% of the tested compounds scored in any of these assays.
GDH-TPI counter-1: counter-screen for M. tuberculosis FBA inhibitors: GDH-TPI coupled enzymes; GDH-TPI coupled enzyme counterscreen, NADH absorbance; inhibition, % at 4.8 µM; 360,000 compounds, 1.2% hits; AID 588335; in the data active = inhibition above about 30%
BJeLR lethal: kills HRASV12-expressing BJeLR cells; BJeLR (HRASV12) viability, CellTiter-Glo ATP luminescence, 48 h; inhibition, % (no concentration beside the values); 300,000 compounds, 0.17% hits; AID 1554; in the data active = inhibition above about 50%
PrPC surface inh: inhibitors of human cell surface prion protein PrPC. TR-FRET read-out. P04156. AID 720596. 370,000 compounds, 0.43% hits. inhibition, % at 13.8 µM; in the data active = inhibition above about 24%
FBA Mtb inh: inhibitors of M. tuberculosis fructose-bisphosphate aldolase; 360,000 compounds, 2.3% hits; inhibition, % at 1 µM; purified M. tuberculosis FBA, fluorescence read-out; AID 588726
Target sequence (P9WQA3 whole entry, looked up): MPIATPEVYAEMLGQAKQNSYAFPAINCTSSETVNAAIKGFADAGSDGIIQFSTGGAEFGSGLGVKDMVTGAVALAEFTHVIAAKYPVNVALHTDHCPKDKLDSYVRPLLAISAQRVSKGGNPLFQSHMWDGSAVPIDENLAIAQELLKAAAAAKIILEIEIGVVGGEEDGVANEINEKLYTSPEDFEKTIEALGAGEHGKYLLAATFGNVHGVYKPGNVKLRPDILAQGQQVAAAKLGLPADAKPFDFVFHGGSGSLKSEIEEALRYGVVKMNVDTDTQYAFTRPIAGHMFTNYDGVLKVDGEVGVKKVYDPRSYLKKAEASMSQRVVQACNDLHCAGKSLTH
RecA intein inh: Mtb RecA intein splicing inhibition | 290,000 compounds, 0.75% hits | AID 2221 | cell-free RecA intein splicing, fluorescence | inhibition, % (test concentration not listed) | P9WHJ3; in the data active = inhibition above about 30%
Mtb FBA confirm: Mtb FBA inhibition, confirmed | shares compounds with FBA Mtb inh | purified M. tuberculosis FBA, fluorescence read-out | inhibition, % at 1 µM | 5,600 compounds, 78% hits | AID 651616
GDH-TPI counter-2: counter-screen for M. tuberculosis FBA inhibitors: GDH-TPI coupled enzyme inhibition. shares compounds with FBA Mtb inh. GDH-TPI coupled enzyme counterscreen, fluorescence. inhibition, % at 1 µM. 5,600 compounds, 81% hits. AID 652141; in the data active = inhibition above about 10%
GDH-TPI DR: GDH-TPI dose response counter-screen for Mtb FBA | AID 652145 | 170 compounds, 79% hits | shares compounds with FBA Mtb inh | GDH-TPI coupled enzyme assay, fluorescence, artifact counterscreen | IC50, µM; call rule not given here
Each line names hits and unclear results; the compound was inactive in the other large screens (follow-up assays come after a bar, where shown). Cut-off read from the data, not from the text of the source, unless noted: active = inhibition above about 27%; inactive = the rest.

CCOC(=O)Cn1cc(CN2CCS(=O)(=O)N(Cc3ccc(OC)cc3)C(C(=O)OC)C2)nn1 (stereo not given)	none (no result: GDH-TPI counter-1, BJeLR lethal, FBA Mtb inh, RecA intein inh)
CCCCn1nc2cc(C(=O)NCc3ccc(C(F)(F)F)cc3C(F)(F)F)ccc2c1OCC	none
CSc1nc2ncc3c(n2n1)CC1c2ccccc2CCN1C3=O (stereo not given)	FBA Mtb inh 53 | Mtb FBA confirm 76 | GDH-TPI counter-2 58
CC(=O)Nc1c(-c2ccccc2)nc2ncccn12	FBA Mtb inh 42 | Mtb FBA confirm 40 | GDH-TPI counter-2 30
COP(=O)(O)C[C@@H]1CCc2cc(C)cc([C@H](CC(C)C)NC(=O)OCc3ccccc3)c2O1	none (no result: GDH-TPI counter-1, BJeLR lethal, FBA Mtb inh, RecA intein inh)
C=CCSc1nnc(NC(=O)c2nc(SCC)ncc2Cl)s1	none (no result: PrPC surface inh)
C=CCN=C1NC(c2cccc(F)c2)C(C(=O)OC)=C(C)N1C (stereo not given)	none (no result: GDH-TPI counter-1, BJeLR lethal, FBA Mtb inh, RecA intein inh)
C/C(C=NNC(=O)CSc1nc2ccccc2n1C)=C\c1ccccc1	none (no result: GDH-TPI counter-1, BJeLR lethal, FBA Mtb inh, RecA intein inh)
CCOC(=O)[C@]12CCCC3=C1N(CCC3)C(=O)[C@@H](CC(=O)N1CCCCC1)C2	none (no result: GDH-TPI counter-1, BJeLR lethal, FBA Mtb inh, RecA intein inh)
CCC1(C)Cc2[nH]c(=O)c(C#N)cc2CO1 (stereo not given)	FBA Mtb inh 69 | Mtb FBA confirm inactive | GDH-TPI counter-2 inactive
Cc1nc2ccc(NC(=O)N3CCCCC3)cc2nc1C	FBA Mtb inh 63 | Mtb FBA confirm 159 | GDH-TPI counter-2 130
COc1ncccc1-c1cnc2cccnn12	FBA Mtb inh 92 (no result: BJeLR lethal, RecA intein inh) | Mtb FBA confirm 117 | GDH-TPI counter-2 100
COc1ccc(OC)c(/C=N\NC(=O)c2c(C)nc3cc(C)ccn23)c1	FBA Mtb inh 60 | Mtb FBA confirm active | GDH-TPI counter-2 active
Cc1cccc(NC(=S)N/N=C/c2ccc(Cl)c([N+](=O)[O-])c2)c1	none
CC(C)(C)c1csc(NC(=O)c2cccnc2Cl)n1	none
CCS(CC)=NS(=O)(=O)c1ccc(NC(C)=O)cc1	FBA Mtb inh 63.9 | Mtb FBA confirm 98.3 | GDH-TPI counter-2 86.7
COCc1cc(C)nc(NC2CCCCC2)c1C#N	FBA Mtb inh 84.8 (no result: BJeLR lethal, RecA intein inh) | Mtb FBA confirm 81.3 | GDH-TPI counter-2 67.2
COc1ccc(-c2nc(C#N)c(NCc3ccccc3Cl)o2)cc1OC	FBA Mtb inh 57 | Mtb FBA confirm 114 | GDH-TPI counter-2 81
Fc1ccc(-c2csc(N3CCC(c4ccccc4)C3)n2)cc1 (stereo not given)	none
COc1ccc(S(=O)(=O)Nc2nc3c(s2)CCCC3)cc1	FBA Mtb inh 56 | Mtb FBA confirm 86 | GDH-TPI counter-2 68
COc1ccc(-n2nc3ccc(N)cc3n2)cc1	FBA Mtb inh 56 (no result: BJeLR lethal, RecA intein inh) | Mtb FBA confirm 54 | GDH-TPI counter-2 41
CC1(C)C=Cc2cc3ccc(=O)oc3cc2O1	FBA Mtb inh 48 | Mtb FBA confirm inactive | GDH-TPI counter-2 inactive | GDH-TPI DR 5.7
Fc1ccc2cc(-c3ccccc3)ncc2c1	FBA Mtb inh 49 (no result: BJeLR lethal, RecA intein inh) | Mtb FBA confirm 88 | GDH-TPI counter-2 71
Cc1cc(=O)oc2cc(OCC(O)Cn3ccnc3)ccc12 (stereo not given)	FBA Mtb inh 43.4 | Mtb FBA confirm inactive | GDH-TPI counter-2 inactive
COc1ccc(/C=N/NC(=S)Nc2c(C)n(C)n(-c3ccccc3)c2=O)cc1OC	none
CC(C)c1nnc(NC(=O)CS(=O)(=O)Cc2ccccc2)s1	none
CC1=NN(c2ccccc2)C(=O)/C1=C\C=C\c1ccccc1	none
COc1ccc2sc(-c3ccc(SC)cc3)c(C#CC(C)(C)O)c2c1	GDH-TPI counter-1 39.0, FBA Mtb inh 30.3 (no result: BJeLR lethal, RecA intein inh) | Mtb FBA confirm inactive | GDH-TPI counter-2 inactive
CCC(C)Sc1ccc(-c2nc3ccccn3c2NCc2ccccc2)cc1OC (stereo not given)	FBA Mtb inh 41 (no result: BJeLR lethal, PrPC surface inh, RecA intein inh) | Mtb FBA confirm 116 | GDH-TPI counter-2 90
CCOc1ccc(-n2nc3ccc(N)cc3n2)cc1	FBA Mtb inh 74 | Mtb FBA confirm inactive | GDH-TPI counter-2 inactive | GDH-TPI DR 1.1
O=C(NCc1cccnc1)c1ccc2c(c1)N(Cc1ccccc1)CCS2	FBA Mtb inh 76 | Mtb FBA confirm 163 | GDH-TPI counter-2 124
Cc1c(C(=O)OCC(=O)N2C(C)CCCC2C)oc2ccccc12 (stereo not given)	none
C=CCOc1ccc(C2NC(=S)NC3=C2CCc2ccccc23)cc1 (stereo not given)	none
Cc1ccccc1C(=O)N[C@H](C(=O)N1CCC[C@H]1C(=O)NCCc1ccccc1Cl)C(C)C	none (no result: GDH-TPI counter-1, BJeLR lethal, FBA Mtb inh, RecA intein inh)
